Data on 48 compounds can be found in PubChem BioAssay AID1851 (National Center for Advancing Translational Sciences (NCATS), 2009).

Hit rate of the full screen: of about 16,000 compounds, about 5,700 (36%) were called active. Roughly 24% stayed inconclusive and do not appear here. This is one part of the list. A number with no mark means an inactive call. The call rests on the fitted dose curve; in most records, active means well fitted curve in the direction sought with a large enough effect; inconclusive means small, poorly fitted or top-dose-only effect, or effect the other way; inactive means no such curve, though single readings can be large or run the other way.
On the % scale 0 is the no-effect control and ±100 the full control effect.

Cytochrome P450 1A2 (Homo sapiens), sequence (P05177 whole entry, looked up): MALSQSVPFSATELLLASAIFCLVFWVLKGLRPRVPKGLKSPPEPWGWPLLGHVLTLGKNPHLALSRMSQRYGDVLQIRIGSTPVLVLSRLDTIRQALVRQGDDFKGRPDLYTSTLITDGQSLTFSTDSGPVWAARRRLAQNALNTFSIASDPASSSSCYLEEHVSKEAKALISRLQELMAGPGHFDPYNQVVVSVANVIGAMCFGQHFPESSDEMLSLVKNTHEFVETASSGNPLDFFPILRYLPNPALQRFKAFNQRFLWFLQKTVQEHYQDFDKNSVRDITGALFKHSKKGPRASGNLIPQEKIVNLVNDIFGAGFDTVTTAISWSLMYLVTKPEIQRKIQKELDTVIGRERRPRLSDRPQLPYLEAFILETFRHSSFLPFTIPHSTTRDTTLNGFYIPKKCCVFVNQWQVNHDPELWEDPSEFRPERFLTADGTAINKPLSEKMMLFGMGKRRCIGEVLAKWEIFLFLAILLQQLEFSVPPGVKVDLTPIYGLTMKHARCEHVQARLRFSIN

The test concerns the target Cytochrome P450 1A2 (Homo sapiens) (UniProt P05177). Nature of the test: Cytochrome panel assay with activity outcomes. The following applies: recombinant CYP, pro-luciferin dealkylation, luminescence, p450-cyp1a2; series mostly up to 57.1 µM; activity, negative = inhibition: at the top concentration.
A word on the AC50: it is the midpoint of the concentration-response curve, whichever way the signal moves. With `Cc1cccc(C)c1OCC(O)CNC(C)(C)C` (stereo not drawn), the AC50 entry was “inactive”. The same measure, in the same setting: in the case of `O=C(CSc1nnc(CNc2ccc(F)cc2)o1)OC1CCCCC1` it was 25.1 µM (active).

Regarding `CC(=O)OCc1nc2ccccc2s1`, the AC50 was 2.82 µM (active). Regarding `O=C(N/N=C/c1cccc(F)c1)c1csc2c1CCCC2`, the AC50 was 4.47 µM (active). On to `O=S(=O)(c1ccccc1)N1N=C(c2cccs2)CC1c1ccc(Br)cc1` (stereo not drawn), for which the “activity, negative = inhibition” value was -18.4%. Same read-out and setting: the figure for `OC[C@@H]1O[C@@H](O)[C@H](N=Cc2ccc3c(c2)OCO3)[C@@H](O)[C@@H]1O` is -24.4% [at 2.29 µM]; for `COc1cc2nc(N(C)CCCNC(=O)[C@@H]3CCCO3)nc(N)c2cc1OC` it is -14% [at 25.6 µM]; for `CC1(C)CC(=O)C(C(C#Cc2ccccc2)C2=C(O)CC(C)(C)CC2=O)=C(O)C1` it is -28.5%. As to `CC(=O)c1cc(NC(=O)c2ccccc2)c(=O)oc1/C=C/N(C)C`, the AC50 was 12.6 µM (active). Regarding `c1ccc(-c2n[nH]c(-c3ccccc3)c2-c2nc3ccccc3[nH]2)cc1`, the AC50 was 8.91 µM (active). `O=C(CSc1nc2ccccc2o1)Nc1nc2ccccc2s1`: the AC50 is 3.16 µM (active).

For the compound `N#C[C@H](Cc1ccc(O)cc1)c1ccc(O)cc1`, the AC50 was 12.6 µM (active).

`O=C(O)CCCCCn1c(SCC(=O)N2CCCC2)nc2ccsc2c1=O`: the “activity, negative = inhibition” value is 15.6%. With `NC(N)=N/N=C\c1ccc(C2CCNCC2)cc1`, the activity, negative = inhibition was -12% [at 2.29 µM]. Turning to `Cc1ccc(N=Nc2c(N)n(-c3ccccc3)[nH]c2=O)cc1`, the AC50 was 2.82 µM (active). As to `Cn1cccc1C(=O)N1CCC2(CC1)CN(c1ccncc1)C2`, the “activity, negative = inhibition” value is 0.971%. On to `Cc1cnc(CNc2nc(-c3cccnc3)nc3ccccc23)cn1`, for which the AC50 is 2.51 µM (active).

`CN(Cc1ccco1)c1ccnc(-c2cccnc2)n1`: the AC50 was 0.794 µM (active). Regarding `COC(=O)C/C=C\[C@@H](C)[C@@H](/C=N\O[C@@H](C)CN1CCCc2nc(C)c(C)cc21)NS(=O)(=O)c1ccc(C)cc1`, the activity, negative = inhibition is -5.78% [at 11.4 µM]. `Clc1ccc(C(c2ccc(Cl)cc2)n2cc[n+](C[C@@H](OCc3ccc(Cl)cc3Cl)c3ccc(Cl)cc3Cl)c2)cc1`: the AC50 was 31.6 µM (active). On to `CN(C(=O)c1ccncc1)c1ccccc1`, for which the activity, negative = inhibition is -13.8% [at 11.4 µM]. `CO[C@H]1COC(=O)C/C=C\[C@@H](C)[C@H](OC)COC(=O)[C@H]2CCCN2C(=O)C/C=C\[C@@H]1C`: the “activity, negative = inhibition” value was 3.92% [at 11.4 µM]. The same measure, in the same setting: in the case of `CC(C)CN1CCCC2(CCN(C(=O)c3cccc(F)c3)CC2)C1` it was 7.46%. On to `CCCC[C@@H]1C[C@H]1C(NC(=O)c1ccc(-c2ccccc2)cc1)c1ccc(-c2ccccc2)cc1` (stereo partly drawn), for which the “activity, negative = inhibition” value is 0.142%.

As to `O=C(CCN1CCCCC1)N1CCc2c([nH]c3ccccc23)[C@H]1c1cccnc1`, the activity, negative = inhibition is -19.7% [at 2.29 µM].

Take `C[C@H](O)[C@H](O)[C@@H]1CNc2nc(N)[nH]c(=O)c2N1`: the “activity, negative = inhibition” value is -16%. Still for that read-out and setting: the figure for `COC(=O)C/C=C\[C@@H](C)[C@@H](/C=N\O[C@@H](C)c1cn([C@H]2COC[C@H]2O)nn1)NS(=O)(=O)c1ccc(C)cc1` is -5.92% [at 11.4 µM]; for `COc1ccc(C2(C(=O)N3CCOCC3)CCCC2)cc1` it is -1.36%.

In the case of `CCCN1C2=NCCCN2c2ccccc21`, the “activity, negative = inhibition” value was -19%.

As for `CS(=O)(=O)N1CCN(c2ccccc2NC(=O)c2ccc(Br)o2)CC1`, the AC50 was 14.1 µM (active). In the case of `CC(=O)Nc1ccc(S(=O)(=O)NCC2CCC(C(=O)N3CCN(c4ccccn4)CC3)CC2)cc1` (stereo not drawn), the “activity, negative = inhibition” value was -14.1%.

On to `CCOC(=O)Nc1ccc2c(c1)OCO2`, for which the AC50 was 1.26 µM (active). Still for that read-out and setting: in the case of `Clc1ccc(Nc2ncn[nH]2)cc1` it was 4.47 µM (active). On the same count and under the same terms, the figure for `Cc1c(CCO)c(=O)n(-c2ccccc2)n1S(=O)(=O)c1c(Cl)cc(Cl)cc1Cl` is 12.6 µM (active); for `CCCCCC(=O)N1CCCC(c2nc(-c3ccc(OC)cc3)no2)C1` (stereo not drawn) it is 3.16 µM (active); for `O=C(C1CCCCC1)N1CC(=O)N2CCc3ccccc3[C@@H]2C1` it is 10 µM (active).

Take `OC[C@@H]1O[C@H](O)[C@@H](Cl)[C@H](O)[C@@H]1O`: the “activity, negative = inhibition” value was 1.58%. In the case of `COc1cc(/C=C2/C(=N)N3OC(C)=CC3=NC2=O)ccc1OCCOc1ccc(C)cc1`, the “activity, negative = inhibition” value was -8.75%. On to `CCOC(=O)c1oc2nc(CC(C)C)c3c(c2c1N)CCC3`, for which the AC50 is 0.891 µM (active). For `COc1ccc(Oc2ncc3nc(-c4cccs4)c(=O)n(-c4ccccc4)c3n2)cc1`, the AC50 was 3.16 µM (active). Take `COc1ccc2oc(-c3ccc(C)c(NC(=O)c4ccc(N5CCOCC5)c([N+](=O)[O-])c4)c3)nc2c1`: the “activity, negative = inhibition” value is -27%. With `Cc1ccc(S(=O)(=O)NNc2ccccc2)cc1`, the AC50 is 2.82 µM (active).

`CCOC(=O)c1sc(C)c(C(=O)NCC(C)(C)CN(C)C)c1N`: the “activity, negative = inhibition” value is -3.26%. In the case of `COc1ccc(NC(=O)C(=O)NNC(=O)c2cccs2)c(OC)c1`, the “activity, negative = inhibition” value was -10.5%. On the same count and under the same terms, the figure for `Cc1ccccc1OCC(=O)N/N=C1\CCOc2c(C)cccc21` is -14%. Turning to `CC(O)(CS(=O)(=O)Cc1ccc(Cl)cc1)C(=O)Nc1cccc(C(F)(F)F)c1` (stereo not drawn), the “activity, negative = inhibition” value is -29.5%.

As for `O=C(CN1CCN(c2ncccn2)CC1)NCCC1=CCCCC1`, the AC50 was 1.58 µM (active). On to `CN(C)C(=O)c1ccc(-c2ccc3ncnc(NCc4ccccc4)c3c2)cc1`, for which the AC50 was 15.8 µM (active).
